High-throughput results deposited in PubChem BioAssay by National Center for Advancing Translational Sciences (NCATS).
TbPYK inhibitor – inhibitors of Trypanosoma brucei pyruvate kinase | TbPYK enzyme, Kinase-Glo Plus ATP luminescence, 45 min | Q57TT1 | AID 624173 | Potency, µM (titrated, usually from 76.8 µM), for inactives: at the highest dose activity, negative = inhibition, usual class: inhibitors | 410,000 tested, 0.12% active; note: potency is the fitted concentration of half-maximal effect; % is set by controls: 0 for no effect and ±100 for the full control effect; nearly all actives have a fitted effect of over 50% in size
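Enzyme and substrate buffer are dispensed first and compound is pin-transferred. ADP at 130 uM final then starts the reaction, which runs 45 min at room temperature. Detection reagent is added for 10 min before luminescence is imaged.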
Giardia FBPA inh – Giardia lamblia aldolase inhibition; purified Giardia FBPA; 290,000 tested, 0.71% active; AID 2451; A8B2U2; Potency, µM (series often up to 59.6 µM), inactives show at the highest dose activity, negative = inhibition, hits mostly inhibitors; note: potency is the fitted concentration of half-maximal effect; % is set by controls: 0 for no effect and ±100 for the full control effect; nearly all actives have a fitted effect of over 55% in size
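40 nM FBPA preincubated 10 min at RT with compound (up to 57.5 uM final), then substrate plus GAPDH/TPI/NAD/arsenate coupling and diaphorase/resazurin added. Fluorescence read after 20 min at RT, 525/598 nm.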
Sm TGR inh – inhibitors of Schistosoma mansoni thioredoxin glutathione reductase; Potency, µM (doses to about 114 µM), for inactives: at the top dose activity change, negative = inhibition, usual class: inhibitors; 360,000 tested, 3% active; AID 485364; purified TGR, DTNB reduction, TNB absorbance 405 nm; note: potency is the fitted concentration of half-maximal effect; % is set by controls: 0 for no effect and ±100 for the full control effect; nearly all actives have a fitted effect of over 60% in size
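TGR 20 nM + NADPH 100 uM (dispensed conc.), cpd preinc 15 min RT; start with NADPH (500 uM addition) then DTNB (15 mM addition). Kinetic TNB absorbance, 405 nm filter. Four-parameter Hill fit across titration.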
LmPK inh – LmPK (Leishmania mexicana) enzyme inhibition. purified LmPK, Kinase-Glo ATP luminescence, 1 h. Q27686. 290,000 tested, 0.37% active. Potency, µM (series often up to 57.5 µM), inactives show top-dose activity change, negative = inhibition, usual class: inhibitors. AID 1721; note: potency is the fitted concentration of half-maximal effect; % is set by controls: 0 for no effect and ±100 for the full control effect
Target sequence (Q27686 whole entry, looked up): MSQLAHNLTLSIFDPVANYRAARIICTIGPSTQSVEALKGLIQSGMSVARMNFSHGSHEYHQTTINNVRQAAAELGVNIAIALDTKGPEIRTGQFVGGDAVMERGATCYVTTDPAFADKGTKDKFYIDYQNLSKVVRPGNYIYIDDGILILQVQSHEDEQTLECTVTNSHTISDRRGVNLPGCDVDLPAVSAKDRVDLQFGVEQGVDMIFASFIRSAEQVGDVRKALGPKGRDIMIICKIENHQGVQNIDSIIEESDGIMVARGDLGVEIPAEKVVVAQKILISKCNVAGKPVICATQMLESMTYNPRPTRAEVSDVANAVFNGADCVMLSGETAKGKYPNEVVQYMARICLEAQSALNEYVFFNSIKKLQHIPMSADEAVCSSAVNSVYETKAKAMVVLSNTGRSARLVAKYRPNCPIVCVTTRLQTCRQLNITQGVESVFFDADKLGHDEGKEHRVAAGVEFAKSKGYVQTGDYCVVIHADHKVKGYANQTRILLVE
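0.1 nM LmPK, 0.5 mM PEP, 0.1 mM ADP; 50 mM imidazole pH 7.2, 7 mM MgCl2, 50 mM KCl; 1 h RT. Kinase-Glo luminescence readout, normalized to no-enzyme (full inhibition) and uninhibited wells.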
Shiga toxin inh – blocks Shiga toxin action in Vero cells | inhibition, % at 38.7 µM | 290,000 tested, 9.2% active | Vero cells, Shiga toxin protein synthesis inhibition reporter; in the data active = inhibition mostly above about 28%, no sharp cut-off; inactive = mostly below about 43%; note: 0% is about no effect
Cycloheximide cs – counter-screen for Shiga toxin inhibitors: cycloheximide protein synthesis inhibition. cell reporter, cycloheximide protein synthesis inhibition counterscreen. 300,000 tested, 12% active. max response, %; in the data active = max response mostly above about 13%, no sharp cut-off; inactive = mostly below about 14%; note: read at 38.3 µM for the half of the compounds with a filed dose; 0% is about no effect
Starred values were filed as active, the others as inactive; ? = inconclusive; · = no result given; ! = not active in a repeat; [ ] = remark or other dose. The sample as a whole holds a higher share of hits than the screen did. Unless noted, calls come from the whole dose curve; as a rule, active = well fitted curve in the direction sought with a large enough effect; inconclusive = small, poorly fitted or top-dose-only effect, or another doubt; inactive = no such curve, though single readings can be large; an effect the other way counts as inactive or inconclusive.

SMILES	TbPYK inhibitor	Giardia FBPA inh	Sm TGR inh	LmPK inh	Shiga toxin inh	Cycloheximide cs
NC(=O)C1(N2CCCCC2)CCN(Cc2ccc(F)cc2)CC1	-1.3%	1.2%	7.5%	3.2%	-8.9	-3.1
OC(c1cccc(Cl)c1)c1nc(-c2ccoc2)cs1 (configuration not stated)	-6.3%	·	·	·	·	·
Cc1ccc2nc(-c3ccc(SCC(=O)Nc4nc(C)cs4)nc3)[nH]c2c1	-1.4%	0.2%	-7.5%	-7.3%	50.5	32.0*
OCCNCCCCOc1ccc(F)cc1	-1.3%	3.8%	-9.1%	-2.5%	-12.0	-3.0
Cc1c(C2=CCN(S(=O)(=O)c3cccc(Cl)c3)CC2)c2ccccc2n1CC(=O)N1CCCC1	2.4%	·	-6.7%	·	20.4	5.9
CC(=O)c1ccc(NC(=O)CNCc2cccs2)cc1	19.4%	?	5.0%	-2.6%	52.3*	54.4*
CN(C)c1ccc(NC(=O)c2cccc(N3C(=O)CCC3=O)c2)cc1	0.9%	-1.5%	0.5%	2.4%	37.0	21.4*
O=C(CSc1cccc[n+]1[O-])Nc1cc(S(=O)(=O)N2CCOCC2)ccc1N1CCOCC1	1.9%	0.4%	-4.3%	4.2%	14.3	49.4*
Cc1c(F)c(F)c(COC(=O)C2C(/C=C(\Cl)C(F)(F)F)C2(C)C)c(F)c1F (configuration not stated)	·	-0.5%	·	·	-3.2	9.7
O=C(Nc1ccccc1Cl)O/N=C/c1ccncc1	3.4%	·	·	·	·	·
Clc1ccc(-c2nnc(COc3ncnc4sccc34)o2)cc1	-0.3%	-1.3%	-8.6%	-3.7%	34.1*	33.9*
COc1ccc(C(=O)OCC(=O)Nc2ccc(Cl)cn2)cc1	0.4%	4.6%	3.1%	10.7%	-19.4	-0.8
Nn1c(SCc2ccccc2F)nnc1-c1ccncc1	-2.0%	-2.8%	7.8%	-6.2%	80.2*	31.8*
COc1cccc(CN(C(=O)/C=C/c2ccco2)C2CCS(=O)(=O)C2)c1 (configuration not stated)	-11.3%	9.7%	7.94µM*	-1.6%	-7.0	4.9
Cc1oc(-c2ccccc2)cc1C(N)=O	4.2%	4.7%	0.6%	-4.0%	24.2	2.8
CC(C)(C)c1ccc(C(=O)NC(=O)CSc2n[nH]c(N)n2)cc1	-4.9%	·	-23.4%	·	·	·
COC(=O)Nc1nc2c(C)cccc2s1	2.5%	-3.3%	2.2%	-3.8%	31.0	26.0
c1ccc(COc2ncnc3c2ncn3CCCN2CCN(c3ccccn3)CC2)cc1	0.2%	·	·	·	·	·
Cc1ccc(CN2C(=O)N/C(=C/c3ccc(-c4ccc(C(=O)O)cc4)o3)C2=O)cc1	0.7%	2.8%	?	6.4%	25.7	-1.6
CC(=O)CC/C=C(\C)CC/C=C(/C)CC/C=C(\C)CCC=C(C)C	0.6%	·	·	·	·	·
O=C1CC(c2ccccc2)Sc2nc3ccccc3n21 (configuration not stated)	-18.8%	-1.3%	7.2%	-16.3%	98.5*	40.8*
COc1cccc(Oc2nccc(N(C)C)c2C#N)c1	0.5%	4.7%	9.2%	1.3%	38.7*	15.5*
Cc1ccc(CNCC(O)(c2ccccc2)c2ccccc2)cc1	-0.9%	2.0%	-2.8%	-1.7%	22.6	14.7*
O=C(COC(=O)c1ccccc1-c1ccccc1[N+](=O)[O-])c1ccccc1	-2.4%	0.8%	-5.3%	10.4%	20.0	22.3*
Cn1c(C(=O)NCC2CCCO2)cc2c(=O)n(C)c3ccccc3c21 (configuration not stated)	-3.2%	-14.3%	-20.4%	-0.7%	11.0	-2.5
SMILES	TbPYK inhibitor	Giardia FBPA inh	Sm TGR inh	LmPK inh	Shiga toxin inh	Cycloheximide cs
CC1(C(=O)OCC(=O)c2c[nH]c3ccccc23)CC1(Cl)Cl (configuration not stated)	1.0%	1.2%	4.0%	-6.3%	85.5*	53.5*
CC(C)(C)C(=O)N1CCN(c2nc3c(F)cccc3s2)CC1	-15.7%	·	-0.6%	·	·	·
COc1ccc(-c2cc(C(=O)OCC(=O)c3c(N)n(C)c(=O)n(C)c3=O)c3ccccc3n2)cc1	-1.0%	-4.4%	0.4%	4.0%	3.0	-2.4
CC(C)C[C@@H](CSc1ccccc1)N1CCN(CC(C)C)CCC1=O	-8.5%	7.4%	-27.3%	2.0%	46.7*	35.3*
O=C(COC(=O)c1cncc(Br)c1)NCc1ccc(F)cc1	0.1%	0.3%	-0.8%	6.7%	-10.8	-6.4
COc1ccccc1/C=C1\NC(=S)N(CC2CCCO2)C1=O (configuration not stated)	-18.8%	-11.4%	-0.6%	4.7%	39.7	27.4*
CCCn1nnc(NC(=O)c2ccc3ccccc3c2)n1	0.5%	-6.5%	1.6%	-0.7%	142.8*	44.4*
COc1cc(C)ccc1OCc1cc(C(=O)N2CCN(C)C[C@@H]2c2ccccc2)no1	8.1%	·	-32.5%	1.4%	67.0*	42.3*
COc1cc(C=NN2CCCCC2)cc(OC)c1OC	0.9%	·	·	·	·	·
COC1=CC(=O)C(O)=C/C1=C\C=C\c1ccccc1	·	22.3µM*	·	·	·	·
Cc1cc(C)c(NC(=O)CSc2nccn2Cc2ccco2)c(C)c1	-12.6%	·	-9.6%	·	·	·
Cc1noc(C)c1COc1ccccc1C(=O)NC(C)c1ccc(F)cc1 (configuration not stated)	3.5%	·	·	·	·	·
C[C@H]1COC(=O)O1	·	3.5%	·	·	16.3	-3.6
O=C1CC(=O)CC(c2ccccc2)C1	5.3%	11.5%	-6.7%	-3.6%	-15.9	0.7
CCCCN(C)C(=O)c1cc2cc3cc(OC)ccc3nc2o1	-0.4%	-19.6%	6.0%	0.9%	62.7*	41.6*
CC(=O)Oc1ccc(C(=O)Nc2cc(C)on2)cc1	0.9%	1.7%	0.0%	-10.6%	87.9*	29.6*
Cc1nc2cc(-c3ccccc3)nn2c(C)c1CCC(=O)NCc1ccco1	0.0%	-4.7%	?	4.1%	67.6*	39.4*
Oc1ccc(/C=N/N2CCCCC2)cc1O	-12.2%	?	2.82µM*	-0.2%	5.7	11.1
O=C(Cc1ccc(Cl)c(Cl)c1)OCC(=O)c1ccc[nH]1	-6.5%	-23.9%	5.4%	2.9%	16.8	3.1
COc1ccc(N2CCN(CCNS(=O)(=O)c3ccc(C)cc3)CC2)cc1	3.9%	3.3%	-0.8%	4.4%	-14.6	2.9
COc1ccccc1/C=C/C(=O)Nc1cccc(C(C)=O)c1	-1.8%	-20.8%	-30.2%	-1.0%	65.3*	44.5*
COCCCn1c(=N)c(C(=O)NCc2cccnc2)cc2c(=O)n3cccc(C)c3nc21	-0.6%	·	-7.4%	·	·	·
COc1cc(-c2nc3ccccn3c2/N=C/c2cc(OC)c(O)cc2Cl)ccc1O	-8.6%	?	25.1µM*	6.2%	21.7*	30.0*
COc1ccc(NC(=O)C(=O)N/N=C(\C)CC(=O)Nc2cc(C)ccn2)c(OC)c1	-7.2%	-9.8%	11.0%	6.5%	7.2	-0.4
Cc1nn(-c2ccc(Cl)c(Cl)c2Cl)c(=O)c2ccccc12	-4.7%	-3.0%	-1.6%	2.7%	19.9	-0.5
COc1ccc2nc(/N=C(\N)NC(=O)N3c4ccccc4Sc4ccccc43)nc(C)c2c1	4.1%	-8.5%	-3.3%	1.5%	10.7	-2.2
